ALOX15 inhib = 15-hLO (ALOX15) enzyme inhibition; Potency, µM (top dose mostly 57.1 µM), for inactives: at the top dose activity change, negative = inhibition, most hits filed as inhibitors; purified 15hLO-1, xylenol orange hydroperoxide absorbance; hit rate 1.4% among 74,000; P16050; also: potency is read from the fitted curve at half-maximal effect; % is scaled to controls: 0 for no effect and ±100 for the full control effect; nearly all actives have a fitted effect of over 55% in size
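Purified human 15hLO-1 (40 nM) in 25 mM Hepes pH 7.5, 0.01% Triton X-100, preincubated 15 min RT with compound, then 50 uM arachidonic acid for 6 min. Hydroperoxide read by ferrous/xylenol orange, 30 min; 573/405 nm absorbance ratio gave progress.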
Tau fil binding = tau filament binding; AID 596; recombinant tau filaments, thioflavin S fluorescence, 15 h; filaments grown with octadecylsulfate alongside compound; hit rate 2% among 71,000; Potency, µM (highest dose often 57.1 µM), for the others: top-dose activity change, negative = inhibition;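 also: potency is read from the fitted curve at half-maximal effect; % is scaled to controls: 0 for no effect and ±100 for the full control effect; actives lower thioflavin S fluorescence by blocking filaments or displacing dye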
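His-tagged recombinant human tau (exons 2, 3, 10; 1 uM final) fibrillized with 30 uM sodium octadecylsulfate, 15 h at 37 C, in pH 7.4 HEPES buffer with 10 uM thioflavine S and 5 mM DTT. Reduced ThS fluorescence (450/510 nm) marks activity.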
YjeE inh = inhibitors of E. coli YjeE (TsaE); AID 605; Potency, µM; hit rate 0.05% among 71,000; purified YjeE enzyme, qHTS inhibition assay
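Purified YjeE (10 uM) with BODIPY Texas Red-labeled ADP probe (2 uM); compounds pin-transferred, 15 min at room temperature. Binding inhibition read as decreased fluorescence polarization; ADP titration as control.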
DNA Pol III inh = blocks replication by bacterial DNA polymerase III holoenzyme. hit rate 0.25% among 71,000. AID 603. Potency, µM (doses to about 57.1 µM), for the others: at the highest dose activity change, negative = inhibition. reconstituted DNA polymerase III holoenzyme replication, biochemical; also: potency is read from the fitted curve at half-maximal effect; % is scaled to controls: 0 for no effect and ±100 for the full control effect
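Reconstituted *E. coli* holoenzyme (0.35 nM Pol III, 1 nM beta, 154 nM SSB, 2 nM primase) was preincubated with compound for 15 min at RT. Synthesis on 1.4 nM ssM13Gori ran 35 min, then was stopped with PicoGreen/EDTA and read as dsDNA fluorescence.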
ERK AVP block = vasopressin-driven ERK pathway inhibition; Potency, µM (series often up to 57.5 µM), without a hit: top-dose activity, negative = inhibition, hits mostly inhibitors; HEK293-V1b, vasopressin-stimulated pERK AlphaScreen; hit rate 0.99% among 72,000; also: potency is read from the fitted curve at half-maximal effect; % is scaled to controls: 0 for no effect and ±100 for the full control effect; nearly all actives have a fitted effect of over 55% in size
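qHTS, compounds titrated on V1b-expressing HEK293 cells. Preincubation 30 min at 37C, vasopressin 25 nM for 5 min, lysis 10 min, bead incubation 5 hr at room temperature.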
Hsp90 Hop PPI = changes Hsp90-Hop TPR2A binding signal, up or down | AlphaScreen TPR2A-His6 binding biotin-Hsp90 C-terminal peptide | hit rate 0.44% among 71,000 | Potency, µM (titrated, usually from 57 µM), without a hit: top-dose activity change, negative = inhibition; active = well fitted curve in either direction with a large enough effect; inconclusive = small, poorly fitted or top-dose-only effect, or another doubt; also: potency is read from the fitted curve at half-maximal effect; % is scaled to controls: 0 for no effect and ±100 for the full control effect
Hsp90-TPR2A inh = confirmation and counter-screen of Hsp90 TPR2A co-chaperone interaction disrupters | hit rate 100% among 45 | AlphaScreen TPR2A-His6 / biotin-Hsp90 peptide binding | shares compounds with Hsp90 Hop PPI | activity, negative = inhibition, % at 40 µM or 46 µM, hits read low;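 active = compound lowering the Hsp90 and TPR2A binding signal, whether or not the linker counterscreen also flagged it as an artifact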
tau ThS displ = compounds binding human tau filaments, displacing Thioflavin S; shares compounds with Tau fil binding; recombinant tau filaments, Thioflavin S fluorescence displacement; Potency, µM; hit rate 40% among 60; AID 911; calls by dose curve
aSyn ThS displ = compounds binding human alpha-synuclein fibrils, displacing Thioflavin S; hit rate 40% among 60; shares compounds with Tau fil binding; Potency, µM; recombinant alpha-synuclein fibrils, ThS fluorescence displacement; calls by dose curve
Abeta ThS displ = compounds binding human beta amyloid fibrils, displacing Thioflavin S; shares compounds with Tau fil binding; Abeta1-42 fibrillization, thioflavin S fluorescence, overnight 37 C; Potency, µM; hit rate 50% among 60; calls by dose curve
Target sequence (P05067 whole entry, looked up): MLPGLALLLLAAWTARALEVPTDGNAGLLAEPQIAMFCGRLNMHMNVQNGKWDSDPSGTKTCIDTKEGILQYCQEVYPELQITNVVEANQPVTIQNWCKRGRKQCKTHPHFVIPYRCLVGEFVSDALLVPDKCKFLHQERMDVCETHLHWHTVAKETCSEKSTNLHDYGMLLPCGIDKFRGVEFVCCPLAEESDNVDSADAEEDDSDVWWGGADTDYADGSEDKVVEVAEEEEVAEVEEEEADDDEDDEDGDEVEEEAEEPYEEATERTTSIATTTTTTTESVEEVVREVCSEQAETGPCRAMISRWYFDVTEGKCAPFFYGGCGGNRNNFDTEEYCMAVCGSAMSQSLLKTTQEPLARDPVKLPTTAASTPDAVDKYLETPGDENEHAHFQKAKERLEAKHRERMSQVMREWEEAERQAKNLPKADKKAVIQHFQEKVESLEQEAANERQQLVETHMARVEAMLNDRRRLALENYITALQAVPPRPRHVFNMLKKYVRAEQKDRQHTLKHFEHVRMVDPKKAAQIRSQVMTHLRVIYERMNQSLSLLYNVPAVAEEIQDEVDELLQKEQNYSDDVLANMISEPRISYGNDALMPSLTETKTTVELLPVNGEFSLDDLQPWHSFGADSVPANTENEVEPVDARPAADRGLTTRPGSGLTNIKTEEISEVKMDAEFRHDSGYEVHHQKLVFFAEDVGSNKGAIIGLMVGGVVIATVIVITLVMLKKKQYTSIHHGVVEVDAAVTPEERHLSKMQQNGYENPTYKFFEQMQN
Starred values were filed as active, the others as inactive; i = inactive; ? = inconclusive; / = no result given; [ ] = remark or other dose. An excerpt weighted towards active compounds, which were near 4.2% of everything screened. Unless noted, calls follow the shape of the dose curve; as a rule, active = well fitted curve in the direction sought with a large enough effect; inconclusive = small, poorly fitted or top-dose-only effect, or another doubt; inactive = no such curve, though single readings can be large; an effect the other way counts as inactive or inconclusive.

SMILES	ALOX15 inhib	Tau fil binding	YjeE inh	DNA Pol III inh	ERK AVP block	Hsp90 Hop PPI	others
CCCCN(C(=O)NC(=O)C1=C(N2CCOCC2)/C(=C/c2ccccc2)CC1)S(C)(=O)=O	-9%	-4%	i	3%	-4%	-3%
CCN(CC)C(=O)c1sc2nc(-c3ccccn3)[nH]c(=O)c2c1C	20%	-35%	i	-4%	-12%	7.9µM*	Hsp90-TPR2A inh=-99*[alpha-screen platform artifact]
O=C1c2ccccc2-c2onc3ccc(NCCCn4ccnc4)c1c23	22%	0.13µM*	25µM*	354%	16µM*	25µM*	tau ThS displ=5.5µM*;aSyn ThS displ=3.2µM*;Abeta ThS displ=2.2µM*
CCOc1nonc1C(=N)/C(C(C)=O)=C(\C)O	1%	13%	i	2%	16%	0%
Nc1ccccc1NC(=O)c1ccccc1	4%	i	i	2%	28%	?	tau ThS displ=i;aSyn ThS displ=i;Abeta ThS displ=i
CCOc1ccccc1NC(=O)Cn1c(C)cc(COC)c(C#N)c1=O	-16%	-11%	i	-2%	-18%	2%
Cn1cccc1C(=O)Nc1nc(-c2ccccn2)cs1	25%	?	i	-6%	16%	6.3µM*	Hsp90-TPR2A inh=-100*[alpha-screen platform artifact]
O=C(C1CCCN(S(=O)(=O)c2cccc3nonc23)C1)N1CCC(Cc2ccccc2)CC1 (stereo not drawn)	?	3.2µM*	i	0%	-18%	-17%	tau ThS displ=?;aSyn ThS displ=i;Abeta ThS displ=i
Cn1cccc1C(=O)NC(=O)CSc1nc2ccccc2s1	?	8%	i	-17%	?	-4%
COCCCn1c(=N)c(C(=O)NCC2CCCO2)cc2c(=O)n3cccc(C)c3nc21 (stereo not drawn)	-6%	9%	i	-14%	?	-4%	tau ThS displ=?;aSyn ThS displ=?;Abeta ThS displ=?
CCCCNC(=O)CSc1nc2ccccc2c(=O)n1C1CCCC1	1%	-1%	i	-3%	1%	1%	Hsp90-TPR2A inh=-100*[alpha-screen platform artifact]
CCCC(=O)c1ccc(N2CCN(C(=O)c3ccccc3Br)CC2)c(F)c1	-25%	53%	i	2%	25µM*	5%
Cn1c(C(=O)O)cc2cc(F)ccc21	8%	-26%	i	-4%	-7%	-3%
O=C(CN1C(=O)CCC1=O)Nc1nc(-c2ccccn2)cs1	35%	-3%	i	-3%	/	2.5µM*	Hsp90-TPR2A inh=-100*[alpha-screen platform artifact]
Cn1c(=O)[nH]c2nnc(-c3ccccc3)nc2c1=O	/	/	/	/	/	/	Hsp90-TPR2A inh=12
CCC(=O)Oc1ccc2c(C)cc(=O)oc2c1C	-1%	20%	i	-7%	?	1%
C=CCOC(=O)C(C#N)c1nc2ccccc2nc1N1CCN(c2ccccc2OC)CC1 (stereo not drawn)	-11%	2.5µM*	i	-3%	?	?	tau ThS displ=4µM*;aSyn ThS displ=1.4µM*;Abeta ThS displ=1.1µM*
Cc1ccc(/C=N/c2sc3c(c2C#N)CCC3)s1	-4%	2.5µM*	i	-2%	-21%	-24%	tau ThS displ=i;aSyn ThS displ=?;Abeta ThS displ=i
CCC(C)NC(=O)c1c(N)n(/N=C/c2cccnc2)c2nc3ccccc3nc12 (stereo not drawn)	-19%	18%	i	-2%	-4%	9%
O=S(=O)(Nc1cccc2ncccc12)c1cccs1	53%	-3%	i	3%	10%	16µM*	Hsp90-TPR2A inh=-100*[alpha-screen platform artifact]
Cc1ccc2nc(NC(=O)C3CCN(S(=O)(=O)c4cccc5nsnc45)CC3)sc2c1	?	5µM*	i	-1%	-1%	-16%	tau ThS displ=i;aSyn ThS displ=?;Abeta ThS displ=i
c1cc2c3c(cccc3c1)NC1(CCCCCC1)N2	-7%	2.5µM*	i	-20%	-24%	-25%	tau ThS displ=?;aSyn ThS displ=6.3µM*;Abeta ThS displ=2.2µM*
Cc1cc(C)c2nc(N3CCCC(C(=O)NCCN4CCOCC4)C3)sc2c1 (stereo not drawn)	8%	-34%	i	-2%	14%	1%	tau ThS displ=i;aSyn ThS displ=i;Abeta ThS displ=i
O=C(Nc1ccc(-n2nncc2-c2ccco2)cc1)c1cccc(F)c1	-10%	?	i	1%	?	-9%
Cc1ccc(NC(=O)CCCCCC2NC(=O)NC2C)cc1 (stereo not drawn)	10%	7%	i	-2%	44%	0.013µM*	Hsp90-TPR2A inh=-99*[alpha-screen platform artifact]
SMILES	ALOX15 inhib	Tau fil binding	YjeE inh	DNA Pol III inh	ERK AVP block	Hsp90 Hop PPI	others
COc1ccc2nc(N=Nc3ccc(N(C)C)cc3)sc2c1	/	/	/	/	/	/	tau ThS displ=0.1µM*;aSyn ThS displ=i;Abeta ThS displ=0.1µM*
Brc1ccc(-c2nn3c(-c4ccccn4)nnc3s2)o1	-7%	?	i	?	-29%	7.9µM*	Hsp90-TPR2A inh=-99*[alpha-screen platform artifact]
CC(C)CN1CC2(CCN(C(=O)c3cnccn3)CC2)C1	2%	7%	i	0%	10%	2%
Cc1cc(C)c2nc(N3CCCC(C(=O)N4CCC(C(N)=O)CC4)C3)sc2c1 (stereo not drawn)	3%	96%	i	-6%	3%	-6%
Cc1ccc2nc(NC(=O)C3CCCN(S(=O)(=O)c4cccc5nsnc45)C3)sc2c1 (stereo not drawn)	?	7.9µM*	i	5%	-5%	-17%	tau ThS displ=i;aSyn ThS displ=?;Abeta ThS displ=i
Cc1cccc2cc(CN(CC3CCCO3)C(=O)c3ccco3)c(=O)[nH]c12 (stereo not drawn)	-35%	-6%	i	-5%	-9%	-1%
CCOCCOC(=O)c1cccc(NC(=O)OCC)c1	-3%	-14%	i	-9%	-22%	1%
Cc1c(-c2nc(N)nc(Nc3ccccc3F)n2)oc2ccccc12	-16%	33%	i	-3%	-19%	-5%
COc1ccc(CCNC(=O)c2nnn(-c3ccc4c(c3)OCCO4)c2N)cc1OC	-1%	-21%	i	1%	-14%	?
Cc1[nH]n2c(=O)cc(Cc3ccccc3)nc2c1C#N	11%	14%	i	-5%	32%	-1%
CCc1cc2ccccc2nc1SCC(=O)N1CCN(C(=O)c2ccco2)CC1	4%	12%	i	-8%	-6%	-1%
Nc1ccc2nc(-c3ccc(Cl)cc3)[nH]c2c1	-12%	7.9µM*	i	-8%	/	?	tau ThS displ=i;aSyn ThS displ=?;Abeta ThS displ=?
Cc1ccc2[nH]cc(C(=O)CN3CCN(c4ccccn4)CC3)c2c1	-14%	-26%	i	0%	?	?
CCCn1c(=N)c(C(=O)NCC2CCCO2)cc2c(=O)n3cccc(C)c3nc21 (stereo not drawn)	-1%	-14%	i	-11%	-11%	-8%
COCC(=O)N1CCC2(CC1)CN(c1ccccn1)C2	8%	-2%	i	-3%	1%	8%
